# ChEMBL document CHEMBL3988442, “University of Dundee, Small-Polar-MMV Screening Library” (2021)
# Out of some 69,000 compounds screened, about 950 (1.4%) showed an effect of 50% or more. The sample holds strong results, similar compounds and a random draw of the others, so the mix is not that of the screen.
# Tested on: Mycobacterium tuberculosis
# Assay: Cornell M. t heat shock assay; further: in the data most compounds retested in dose-response had high values
# Format: functional, organism-based
# Parameters: dose or concentration left out as unconfirmed
row,SMILES,Percent Effect
1,CC(Nc1nc(-c2ccccc2)nc2c1CCNCC2)c1nccs1 (centres undefined),20.74%
2,CCc1nc(N)nc(N2CCCC3(CN(C)C(=O)O3)C2)c1C (centres undefined),-1.052%
3,Cc1oc(-c2ccsc2)nc1CNC(C)Cn1cccn1 (centres undefined),-16.19%
4,CCc1cc(N2CCC(n3cc(C(=O)NC4CC4)nn3)CC2)ncn1,51.27%
5,COCC(=O)N1CCC(c2cc3ncccc3c(O)n2)CC1,10.22%
6,CCn1cc2c(n1)CN(CC1CC1)CC2COCC1CC1.O=C(O)C(F)(F)F (centres undefined),0.92%
7,O=C(Nc1ccc(N2CCCCC2)nc1)N1CCc2sccc2C1,18.45%
8,COc1ccc(Oc2ncccc2C(F)(F)F)cc1CN1CCCC1,7.068%
9,COc1ccc(-c2nc(CN3CCc4c(ncn4C)C3)cs2)cc1,174%
10,Cc1ccc(N2CCO[C@H]3CN(Cc4nccs4)C[C@H]32)nn1.O=C(O)C(F)(F)F.O=C(O)C(F)(F)F,-20.26%
11,CC(C)(C)c1cc(NC(=O)CN2CCCCC2Cn2cncn2)on1 (centres undefined),-1.6%
12,Cc1ccc(N2CCCC(c3[nH]ncc3Cc3ccccc3)C2)nn1 (centres undefined),8.561%
13,CC(=O)Nc1ccc(OCc2noc(C(=O)N3CCCC3)n2)cc1,4.312%
14,Cc1cc(N2CCN(C(=O)[C@@H]3C[C@@H]4C=C[C@H]3C4)CC2)cc(C)n1,-20.18%
15,CC(C)=CCN1C(=O)[C@H]2CC[C@@H]1CN(Cc1cccnc1N)C2,105.7%
16,CCCNC(=O)NC(=O)CNC(C)(C)c1ccc2c(c1)OCCO2,99.39%
17,C1CCC(CN2Cc3nnn(CC4CC4)c3C(COCC3CC3)C2)C1.O=C(O)C(F)(F)F (centres undefined),40.48%
18,COCCN1CCC2(CC1)CN(C(=O)c1ccccc1)CCO2.O=C(O)C(F)(F)F,-8.433%
19,CN(C)[C@@H]1CCN(C(=O)Cc2cccs2)[C@H]1Cc1ccncc1.O=C(O)C(F)(F)F.O=C(O)C(F)(F)F,-5.714%
20,C[C@H]1CN2C[C@H](O)CC2CN1Cc1ccc2nccnc2c1.Cl (some centres undefined),2.113%
21,CC(C)(C(=O)NCC(N)=O)c1ccccc1F,8.109%
22,Cc1cc(C)cc(Nc2nc(C)cc(=O)n2CC(=O)NC(C)C)c1,5.735%
23,O=C(NCC1CCOC1)Nc1ccc(OCC(F)(F)F)nc1 (centres undefined),3.959%
24,Fc1ccccc1-c1nc(CNCCn2cccn2)cs1,20.44%
